Data: PubChem BioAssay (Tox21)
Inconclusive results are not listed. A call without a number means that no potency is given here. Unmarked numbers belong to inactive results. The source made the active and inactive calls. Calls follow the shape of the dose curve; as a rule, active = well fitted cell-killing curve with a large enough effect in the repeat runs; inconclusive = weak or mixed curves, or effect the other way; inactive = flat fitted curve, though single readings scatter.

Assay: qHTS RealTime-Glo MT Cell Viability Assay in HEK293 cells - 16 hour (AID 1224872); also: top concentration of the series differs between compounds; nearly all actives have a fitted effect of over 50% in size
Conditions: RealTime-Glo luminescence; series mostly up to 76.8 µM
Source text: National Center for Advancing Translational Sciences [NCATS]
NIH Chemical Genomics Center [NCGC]
U.S. Environmental Protection Agency [EPA]
National Institutes of Environmental Health Sciences [NIEHS]
National Toxicology Program [NTP]
U.S. Food and Drug Administration [FDA]
Measure of cell viability is critical in the cell-base assay. Analysis of cell viability is necessary for the characterization of cell responses to cytotoxic drugs and environmental stress. A RealTime-Glo MT Cell Viability Assay to monitor cell viability in real time of continues cell culture during 40 hours of compound treatment was used to screen Tox21 10K library compounds in Hek293 cells. The RealTime-Glo MT Cell Viability Assay is a nonlytic, homogeneous, bioluminescent method to measure cell viability in real time using a simple, plate-based method. The assay involves adding NanoLuc luciferase and a cell-permeant prosubstrate to cells in culture. Viable cells reduce the proprietary prosubstrate to generate a substrate for NanoLuc luciferase. This substrate diffuses from cells into the surrounding culture medium, where it is rapidly used by the NanoLuc Enzyme to produce a luminescent signal. The signal correlates with the number of viable cells, making the assay well suited for cytotoxicity studies.
Tox21 Assay Protocol Summary:
The mixture of Hek293 cell suspension and reagents were dispensed at 600cells/6 ul/well in 1536-well tissue culture treated black solid bottom plates using a Multidrop dispenser. After the assay plates were incubated at a 37 C/5% CO2 incubator for 5 hours, 23 nL of compounds dissolved in DMSO, positive and negative controls was transferred to the assay plate by a pintool work station. The plates were incubated at 37 C for 40 hours. The luminescence intensity were measured at 0h, 8h, 16h, 24h, 32h and 40h time points using ViewLux plate reader during compound treatment.

| SMILES | Potency | activity change, negative = cytotoxicity |
| --- | --- | --- |
| C1COCCO1 | inactive | – |
| C1C2OC2C2C1C1CC2C2OC12 (stereo not given) | inactive | – |
| CC(CCO)CCCC(C)(C)O (stereo not given) | inactive | – |
| C=CCOCC(O)CS(=O)(=O)O (stereo not given) | inactive | – |
| CC(C)=CCC/C(C)=C/C(=O)O | inactive | – |
| CCCCCCCCCCCl | inactive | – |
| OC[C@H]1O[C@@H]2O[C@H]3[C@H](O)[C@@H](O)[C@@H](O[C@H]4[C@H](O)[C@@H](O)[C@@H](O[C@H]5[C@H](O)[C@@H](O)[C@@H](O[C@H]6[C@H](O)[C@@H](O)[C@@H](O[C@H]7[C@H](O)[C@@H](O)[C@@H](O[C@H]8[C@H](O)[C@@H](O)[C@@H](O[C@H]9[C@H](O)[C@@H](O)[C@@H](O[C@H]1[C@H](O)[C@H]2O)O[C@@H]9CO)O[C@@H]8CO)O[C@@H]7CO)O[C@@H]6CO)O[C@@H]5CO)O[C@@H]4CO)O[C@@H]3CO | inactive | – |
| CCN1CCCC1CNC(=O)c1cc(S(N)(=O)=O)ccc1OC (stereo not given) | inactive | – |
| CCCCCCOC(=O)CC(CC(=O)OCCCCCC)(OC(=O)CCC)C(=O)OCCCCCC | inactive | – |
| O=C(O)c1ccc[n+]([O-])c1 | inactive | – |
| CCCCC1CCCCC(=O)O1 (stereo not given) | inactive | – |
| CC(=O)CCc1ccc(O)cc1 | inactive | – |
| CC(C)(C)OC(=O)N1C[C@@H](F)C[C@H]1C(=O)O | inactive | – |
| CCCC(C)CO (stereo not given) | inactive | – |
| CCn1cc(C(=O)O)c(=O)c2cc(F)c(N3CCN(C)CC3)cc21 | – | 4.51% [at 15.8 µM] |
| CN1[C@@H]2CC[C@H]1CC(NC(=O)n1c(=O)[nH]c3ccccc31)C2 (stereo not given in full) | inactive | – |
| Cc1ccccc1C(=O)O | inactive | – |
| CCCCCCCCCCCCCCCCCC(=O)OCCCCCCCCCCCCCC(C)C | inactive | – |
| CCCCCC[C@@H](CCC)C(=O)O | inactive | – |
| COc1cccc(OC)c1 | inactive | – |

| SMILES | Potency | activity change, negative = cytotoxicity |
| --- | --- | --- |
| c1ccc2cnncc2c1 | inactive | – |
| O=C(O)Cc1cc(I)c(Oc2cc(I)c(O)c(I)c2)c(I)c1 | inactive | – |
| CNC(=O)c1c(I)c(NC(=O)CCCCC(=O)Nc2c(I)c(C(=O)O)c(I)c(C(=O)NC)c2I)c(I)c(C(=O)O)c1I | inactive | – |
| C1=C\CC/C=C\CC/C=C\CC/1 | inactive | – |
| CCCCNc1ccccc1 | inactive | – |
| Cc1c(F)cc2c(=O)c(C(=O)O)cn3c2c1CCC3C (stereo not given) | inactive | – |
| C=CCSCC1Nc2cc(Cl)c(S(N)(=O)=O)cc2S(=O)(=O)N1 (stereo not given) | inactive | – |
| COCc1ccc(COC)cc1 | inactive | – |
| CC(C)CCOC(=O)CC(C)C | inactive | – |
| Cc1ncc(CSSCc2cnc(C)c(O)c2CO)c(CO)c1O | inactive | – |
| CCCCCOC(=O)Nc1nc(=O)n([C@@H]2O[C@H](C)[C@@H](O)[C@H]2O)cc1F | inactive | – |
| NCC[C@H](O)C(=O)N[C@@H]1C[C@H](N)[C@@H](O[C@H]2O[C@H](CN)[C@@H](O)[C@H](O)[C@H]2O)[C@H](O)[C@H]1O[C@H]1O[C@H](CO)[C@@H](O)[C@H](N)[C@H]1O | – | -0.0333% [at 0.29 µM] |
| Oc1cc(O)c2c(c1)O[C@H](c1ccc(O)c(O)c1)[C@H](O)C2 | inactive | – |
| COc1nc(C)nc(N)n1 | inactive | – |
| CC(C)(O)Cc1ccccc1 | inactive | – |
| CCC(C)OC(=O)N1CCCCC1CCO (stereo not given) | inactive | – |
| COC(=O)CCCCCCCCC(=O)OC | inactive | – |
| Fc1ccccc1-c1ccccc1 | inactive | – |
| C#CC(O)CCCCC (stereo not given) | inactive | – |
| C#CC(C)(O)CC(C)C (stereo not given) | inactive | – |
